The text below walks through data of PubChem BioAssay (EPA / NIEHS).

Activity calls are given as the source filed them. Rule for the calls: active = hit-call score of the fitted dose curve at least 0.9, where 1 is the maximum; inactive = score below 0.9.

The target in the first assay is Bile acid receptor (Homo sapiens) (UniProt Q96RI1). Briefly: ATG_IR1_CIS: Attagene CIS-FACTORIAL HepG2 Assay for human Nuclear Receptor Subfamily 1 Group H Member 4 (NR1H4), IR1 submotif (AID 2282946). To be noted: IR1 reporter transcription, actives raise or lower the signal. Summed up: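 Cells (human HepG2) carry transiently transfected cis-promoter reporter transcription units. Compounds are incubated 24 h, total RNA is reverse-transcribed and amplified, and labelled fragments are resolved by capillary electrophoresis. Curves use DMSO as baseline.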
Sequence of Bile acid receptor (Homo sapiens) (Q96RI1 whole entry, looked up, the tested form may be a part): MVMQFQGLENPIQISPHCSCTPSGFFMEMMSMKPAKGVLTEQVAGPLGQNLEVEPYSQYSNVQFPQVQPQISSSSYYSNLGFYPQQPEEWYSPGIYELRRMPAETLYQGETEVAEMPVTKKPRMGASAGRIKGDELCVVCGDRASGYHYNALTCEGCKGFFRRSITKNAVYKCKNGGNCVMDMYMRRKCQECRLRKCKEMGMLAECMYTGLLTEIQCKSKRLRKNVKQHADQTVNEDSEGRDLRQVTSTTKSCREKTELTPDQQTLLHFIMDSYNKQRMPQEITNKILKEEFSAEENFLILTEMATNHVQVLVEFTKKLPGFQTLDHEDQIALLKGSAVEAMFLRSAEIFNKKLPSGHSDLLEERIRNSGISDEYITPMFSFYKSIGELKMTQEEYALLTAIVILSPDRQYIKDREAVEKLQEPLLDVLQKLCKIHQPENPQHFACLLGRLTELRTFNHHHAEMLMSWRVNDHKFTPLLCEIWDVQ
As to `O=Cc1ccc(CO)o1`, the call was inactive.
`CO[Si](CCC1CCC2OC2C1)(OC)OC` (stereo not given): the result was inactive.
The same measure, in the same setting: the same measure for `C=C(C)CCO`: “inactive”.
Take `CCCCCCC(O)CO` (stereo not given): the compound was classed as inactive.
On the same count and under the same terms, for `CCOC(=O)[C@H](C)O` the value was “inactive”; for `O=C1c2cccc(O)c2C(=O)c2c(O)cc(CO)cc21`, “inactive”.

System in another assay: not listed separately
Briefly: ATG_GRE_CIS: Attagene CIS-FACTORIAL HepG2 Assay for human Glucocorticoid Response Elements (GRE) (AID 2282947). Particulars: HepG2 GRE cis-reporter, Attagene multiplex mRNA; actives raise or lower the signal. Summed up:
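Assay uses human hepatoma HepG2 cells transfected with cis-promoter reporter units, exposed 24 h. mRNA from reporters detected by RT-PCR plus capillary electrophoresis; DMSO serves as negative control and baseline.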
As to `S=C(NC1CCCCC1)NC1CCCCC1`, the compound was called inactive.
The same measure, in the same setting: the same measure for `Cc1cccc(OCCOc2cccc(C)c2)c1`: “inactive”; for `O=Cc1ccc(CO)o1`: “inactive”; for `CO[Si](CCC1CCC2OC2C1)(OC)OC` (stereo not given): “inactive”.
As to `O=C(c1ccccc1)c1ccc(O)c(O)c1O`, the call was inactive.
Turning to `O=C(Nc1ccccc1)c1ccccc1O`, the call was inactive.
Regarding `CC(=O)NS(=O)(=O)c1ccc(N)cc1`, the compound was classed as inactive.
As for `C=C(C)CCO`, the compound was called inactive.
On the same count and under the same terms, for `CCCCCCCCCCc1ccccc1` the value was “inactive”; for `CCCCCCC(O)CO` (stereo not given), “inactive”.
Still for that read-out and setting: the same measure for `CCOC(=O)[C@H](C)O`: “inactive”; for `CC(=O)OCCC1CCCCC1`: “inactive”; for `O=C1c2cccc(O)c2C(=O)c2c(O)cc(CO)cc21`: “inactive”.
For `C#CC1(O)CC[C@H]2[C@@H]3CCC4=CCCC[C@@H]4[C@H]3CC[C@@]21C` (stereo not given in full), the result was inactive.
Same read-out and setting: the same measure for `COc1cc(NC(=O)CC(C)=O)c(OC)cc1Cl`: “inactive”.
The same measure, in the same setting: the same measure for `CNC(=S)N(C)C`: “inactive”.
Still for that read-out and setting: for `COc1ccc(-c2coc3cc(O)ccc3c2=O)cc1` the value was “inactive”; for `CC(=O)C=CC1C(C)=CCC(C)C1(C)C` (stereo not given), “inactive”.

System in a further assay: not listed separately
Briefly: ATG_ISRE_CIS: Attagene CIS-FACTORIAL HepG2 Assay for human Interferon Regulatory Factor 1 (IRF1) binding to an Interferon-Stimulated Response Element (ISRE) (AID 2282948). To be noted: HepG2 ISRE cis-reporter (Attagene), mRNA transcription readout; actives raise or lower the signal. In outline: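 Transiently transfected HepG2 cells carrying cis-element reporter units, dosed 24 hours. Reporter mRNA quantified by RT-PCR, fluorescent primer extension, HpaI digestion and capillary electrophoresis. Bidirectional fitting relative to DMSO.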
Take `CC(C)=CCC[C@H](C)CCO`: the compound was classed as inactive.
Broadly, the AC50 is the concentration giving half of the maximal activity seen. On to `CCCCC/C=C\C/C=C\CCCCCCCC(=O)OC`, for which the AC50 is 80.7 µM (active).
Regarding `O=S(=O)(Oc1ccc(Cl)cc1Cl)c1ccccc1`, the outcome was inactive.
As for `CC(C)CCCC(C)CC=O` (stereo not given), the outcome was inactive.
For `CC(C)(C)C(=O)CCc1ccc(Cl)cc1`, the compound was classed as inactive.
In the case of `O=CN1CCCCC1`, the compound was called inactive.
For the compound `O=Cc1ccc(CO)o1`, the result was inactive.
In the case of `CO[Si](CCC1CCC2OC2C1)(OC)OC` (stereo not given), the compound was classed as inactive.
`N#[N+]c1ccc2c(S(=O)(=O)[O-])cccc2c1O`: the call was inactive.
Same read-out and setting: the same measure for `Cc1cc(=O)n(-c2ccccc2)n1C`: “inactive”; for `N[C@H]1C(O)O[C@H](CO)[C@H](O)[C@@H]1O` (stereo not given in full): “inactive”.
For `COC(=O)c1c(C)cc(O)c(C)c1O`, the compound was called inactive.
The same measure, in the same setting: the same measure for `Cc1cc(C)c(C)c(O)c1`: “inactive”; for `O=S1(=O)OC(c2ccc(O)cc2)(c2ccc(O)cc2)c2ccccc21`: “inactive”; for `CCN(Cc1cccc(S(=O)(=O)O)c1)c1ccc(C(=C2C=CC(=[N+](CC)Cc3cccc(S(=O)(=O)[O-])c3)C=C2)c2ccccc2)cc1`: “inactive”.
For `CCO[Si](CCCN=C=O)(OCC)OCC`, the result was inactive.
As for `C=C(C)CCO`, the compound was classed as inactive.
For `O=C1CCCC(=O)O1`, the compound was called inactive.
As to `CCCCC(CC)CCC(CC(C)C)OS(=O)(=O)O` (stereo not given), the compound was classed as inactive.
`CC(CC=O)c1ccccc1` (stereo not given): the AC50 is 56.1 µM (active).
Take `CC1=CC[C@H]2C[C@@H]1C2(C)C`: the call was inactive.
Still for that read-out and setting: the same measure for `O=C1c2cccc(O)c2C(=O)c2c(O)cc(CO)cc21`: “inactive”; for `C(=CC=Nc1ccccc1)C=CNc1ccccc1`: “inactive”.
The same measure, in the same setting: for `O=c1n(CCO)c(=O)n(CCO)c(=O)n1CCO` the value was “inactive”.
On the same count and under the same terms, the same measure for `C=C(C)[C@H]1CC=C(C)CC1`: “inactive”.

System in a further assay: not listed separately
The experiment in a line: ATG_M_32_CIS: Attagene CIS-FACTORIAL HepG2 Assay for M32 Transcription Factor (Internal Marker) (AID 2282949).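 Note: background control marker of the multiplexed CIS panel rather than a real target.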 Particulars: HepG2 Attagene cis-factorial M32 reporter, mRNA; actives raise or lower the signal. In outline:
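Following 24 h chemical exposure of HepG2 cells transiently expressing cis-promoter reporter constructs, reporter transcript levels were determined by RT-PCR with fluorescent labelling and capillary electrophoresis, then fitted bidirectionally against DMSO.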
Take `CC(C)=CCC[C@H](C)CCO`: the compound was classed as inactive.
The same measure, in the same setting: for `CCCCC/C=C\C/C=C\CCCCCCCC(=O)OC` the value was “inactive”.
As to `S=C(NC1CCCCC1)NC1CCCCC1`, the outcome was inactive.
The same measure, in the same setting: the same measure for `Cc1cccc(OCCOc2cccc(C)c2)c1`: “inactive”; for `O=S(=O)(Oc1ccc(Cl)cc1Cl)c1ccccc1`: “inactive”.
Same read-out and setting: the same measure for `CC(C)CCCC(C)CC=O` (stereo not given): “inactive”.
Same read-out and setting: the same measure for `CC(C)(C)C(=O)CCc1ccc(Cl)cc1`: “inactive”.
As to `O=CN1CCCCC1`, the outcome was inactive.
Turning to `O=Cc1ccc(CO)o1`, the compound was classed as inactive.
Turning to `N#[N+]c1ccc2c(S(=O)(=O)[O-])cccc2c1O`, the compound was classed as inactive.
With `Cc1cc(=O)n(-c2ccccc2)n1C`, the result was inactive.
The same measure, in the same setting: the same measure for `N[C@H]1C(O)O[C@H](CO)[C@H](O)[C@@H]1O` (stereo not given in full): “inactive”; for `Cc1cccc(C(=O)O)c1`: “inactive”; for `COC(=O)c1c(C)cc(O)c(C)c1O`: “inactive”.
The same measure, in the same setting: the same measure for `Cc1cc(C)c(C)c(O)c1`: “inactive”; for `O=S1(=O)OC(c2ccc(O)cc2)(c2ccc(O)cc2)c2ccccc21`: “inactive”.
Still for that read-out and setting: for `CCN(Cc1cccc(S(=O)(=O)O)c1)c1ccc(C(=C2C=CC(=[N+](CC)Cc3cccc(S(=O)(=O)[O-])c3)C=C2)c2ccccc2)cc1` the value was “inactive”; for `O=C(Nc1ccccc1)c1ccccc1O`, “inactive”.
With `CC(=O)NS(=O)(=O)c1ccc(N)cc1`, the compound was classed as inactive.
On the same count and under the same terms, the same measure for `CCO[Si](CCCN=C=O)(OCC)OCC`: “inactive”; for `C=C(C)CCO`: “inactive”; for `CCCCCCCCCCc1ccccc1`: “inactive”.
Regarding `CCCCCCC(O)CO` (stereo not given), the compound was called inactive.
Still for that read-out and setting: the same measure for `CCOC(=O)[C@H](C)O`: “inactive”; for `CC(=O)OCCC1CCCCC1`: “inactive”; for `O=C1CCCC(=O)O1`: “inactive”.
On to `CCCCC(CC)CCC(CC(C)C)OS(=O)(=O)O` (stereo not given), for which the compound was called inactive.
Turning to `CC(CC=O)c1ccccc1` (stereo not given), the compound was classed as inactive.
Take `CC1=CC[C@H]2C[C@@H]1C2(C)C`: the call was inactive.
As to `C(=CC=Nc1ccccc1)C=CNc1ccccc1`, the compound was classed as inactive.
Still for that read-out and setting: for `C#CC1(O)CC[C@H]2[C@@H]3CCC4=CCCC[C@@H]4[C@H]3CC[C@@]21C` (stereo not given in full) the value was “inactive”.
For the compound `CNC(=S)N(C)C`, the result was inactive.
Take `COc1ccc(-c2coc3cc(O)ccc3c2=O)cc1`: the compound was called inactive.
On the same count and under the same terms, for `O=c1n(CCO)c(=O)n(CCO)c(=O)n1CCO` the value was “inactive”; for `CC(=O)C=CC1C(C)=CCC(C)C1(C)C` (stereo not given), “inactive”; for `C=C(C)[C@H]1CC=C(C)CC1`, “inactive”.
